Experimental data as given in PubChem BioAssay (Tox21).
Results filed as inconclusive are left out. Where a call stands in place of a potency, no number is given. Activity calls are given as the source filed them. Calls come from the whole dose curve.

target: Peroxisome proliferator-activated receptor delta (Homo sapiens) (UniProt Q03181); assay: qHTS assay to identify small molecule agonists of the peroxisome proliferator-activated receptor delta (PPARd) signaling pathway (AID 743212); settings: HEK293H PPARd-UAS-bla, beta-lactamase FRET ratio, 17 h; series mostly up to 62.6 µM
Sequence (Q03181 whole entry, looked up): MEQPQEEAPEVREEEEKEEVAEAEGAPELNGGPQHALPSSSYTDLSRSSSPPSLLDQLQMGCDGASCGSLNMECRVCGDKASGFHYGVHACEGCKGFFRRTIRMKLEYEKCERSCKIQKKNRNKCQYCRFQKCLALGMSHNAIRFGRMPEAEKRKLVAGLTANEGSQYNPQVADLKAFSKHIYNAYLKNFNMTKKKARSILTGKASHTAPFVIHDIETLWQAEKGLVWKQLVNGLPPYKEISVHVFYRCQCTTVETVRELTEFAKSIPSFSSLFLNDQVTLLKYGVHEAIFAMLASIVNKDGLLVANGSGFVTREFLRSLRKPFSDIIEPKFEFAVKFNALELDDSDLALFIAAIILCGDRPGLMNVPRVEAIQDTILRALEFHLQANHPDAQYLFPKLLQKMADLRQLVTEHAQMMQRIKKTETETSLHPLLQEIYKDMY
From the text: U.S. Tox21 Program National Center for Advancing Translational Sciences [NCATS] NIH Chemical Genomics Center [NCGC] U.S. Environmental Protection Agency [EPA] National Institutes of Environmental Health Sciences [NIEHS] National Toxicology Program [NTP] U.S. Food and Drug Administration [FDA] Tox21 Assay Overview: The peroxisome proliferator-activated receptors (PPARs) are lipid-activated transcription factors of the nuclear receptor superfamily with three distinct subtypes namely PPAR alpha, PPAR delta (PPARd) and PPAR gamma. All these subtypes heterodimerizes with Retinoid X receptor (RXR) and have different physiological functions. […] To identify the compounds that activate PPAR-delta signaling, GeneBLAzer PPAR delta UAS-bla HEK293H cell line (Invitrogen, Carlsbad, CA, USA) containing a beta-lactamase reporter gene under the control of an Upstream Activator Sequence (UAS) was used to screen the Tox21 compound library.
Tox21 Assay Protocol Summary: PPARd-bla cells were dispensed at 3000 cells/6uL/well in 1536-well black wall/clear bottom plates using a Multidrop Combi (Thermo Fisher Scientific, Waltham, MA) dispenser. After the assay plates were incubated at 37 C and 5% CO2 for 5 h, 23 nL of compounds dissolved in DMSO, positive controls or DMSO only was transferred to the assay plate by a Pintool station (Kalypsys, San Diego, CA). The assay plates were incubated at 37C for 17 h. After 1 uL of LiveBLAzerTM B/G FRET substrate was added using a Bioraptr Flying Reagent Dispenser (FRD) workstation (Beckman Coulter, Indianapolis, IN, USA), the plates were incubated at room temperature for 2 h, and fluorescence intensity was measured by an Envision plate reader (PerkinElmer, Shelton, CT).

Compound	Potency
CC1(C)C(=O)NC(=O)N1CO	inactive
O=C1c2ccccc2C(=O)c2c1ccc(O)c2O	inactive
Oc1ccc(CCNCCCCCCNCCc2ccccc2)cc1O	inactive
CCC[Si](OC)(OC)OC	inactive
CO[C@@H]1COCC[C@@H]1N[C@@H]1CC[C@@](C(=O)N2CCc3ncc(C(F)(F)F)cc3C2)(C(C)C)C1	inactive
CCCOC(C)=O	inactive
Cc1nc2sccn2c(=O)c1CCN1CCC(=C(c2ccc(F)cc2)c2ccc(F)cc2)CC1	inactive
CCC(CC)C(=O)O	inactive
Cc1ccc2c(Cl)cc(Cl)c(O)c2n1	inactive
COc1ccc(/C(C)=C/C(=O)O)c(OC)c1	inactive
C=CC(C)(O)CC/C=C(/C)CCC=C(C)C (stereo not given)	inactive
O=C(O)c1ccccc1[N+](=O)[O-]	inactive
CNc1ccccc1	inactive
O=C(OCCN1CCOCC1)c1cccnc1Nc1cccc(C(F)(F)F)c1	inactive
SCCOCCOCCS	inactive
CC(=O)CC/C=C(\C)CC/C=C(\C)CC/C=C(\C)CCC=C(C)C	inactive
O=c1[nH]nc(-c2ccc([N+](=O)[O-])o2)o1	inactive
COc1cccc([C@H](O)C2CCN(CCc3ccc(F)cc3)CC2)c1OC	inactive
O=C(c1ccc(Cl)cc1)c1ccc(Cl)cc1	inactive
O=[N+]([O-])c1ccc(Cl)cc1Cl	inactive

Compound	Potency
CCCCOC(=O)C(C)Oc1ccc(Oc2ccc(C(F)(F)F)cn2)cc1 (stereo not given)	inactive
C[C@H]1C[C@H]2[C@@H]3CCC4=CC(=O)C=C[C@]4(C)[C@@]3(F)[C@@H](O)C[C@]2(C)[C@@]1(O)C(=O)COP(=O)(O)O	inactive
NC(=O)c1cc[n+](CC2=C(C(=O)[O-])N3C(=O)[C@@H](NC(=O)Cc4cccs4)[C@H]3SC2)cc1	inactive
CC(C)(Cc1c[nH]c2ccccc12)NCC(O)COc1ccccc1C#N (stereo not given)	inactive
O=C(OCCOCCOCCOC(=O)c1ccccc1)c1ccccc1	inactive
N#C[C@@H]1CC(F)(F)CN1C(=O)CNC1CC2CCC(C1)N2c1ncccn1 (stereo not given in full)	inactive
CCOc1ccc(NC(C)=O)cc1N	inactive
C=Cc1ccc(C=C)cc1	inactive
COC(=O)/C=C/C(C)=C\C=C\C(C)=C\C=C\C=C(C)\C=C\C=C(C)\C=C\C(=O)O	inactive
CC(C(=O)O)c1ccc(/C=C2\CCCCC2=O)cc1 (stereo not given)	inactive
CS(C)=O	inactive
CCCCCCCCCCCCSC#N	inactive
COc1ccc(CN(CCN(C)C)c2ncccn2)cc1	inactive
OCCCO	inactive
Cc1c(Cl)cccc1[N+](=O)[O-]	inactive
CCOc1ccc2c(c1)C(C)CC(C)(C)N2 (stereo not given)	inactive
Cc1cc(C)n(CO)n1	inactive
CCCCCCCCCCCCCCCCC(=O)O	inactive
CCOCCn1c(N2CCCN(C)CC2)nc2ccccc21	inactive
CCC(=O)O[C@]1(C(=O)COC)[C@@H](C)C[C@H]2[C@@H]3CCC4=CC(=O)C=C[C@]4(C)C3(F)[C@@H](O)C[C@@]21C (stereo not given in full)	inactive
